# Screening results deposited in PubChem BioAssay by several laboratories.
# MEKK3 PB1 HTS – modulators (inhibitors or enhancers) of MEK5 binding to human MEKK3 PB1 domain; actives 1.4% (n = 290,000); binding response (% of control), % at 10 µM; bead-based flow cytometry, Alexa488-MEK5 binding to MEKK3; actives lie on both sides; 0 = blocked by unlabeled MEK5, 100 = vehicle;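 active means binding response more than 3 SD above or below the average of its plate-row segment, actives on both sides; inconclusive means wells at one plate position flagged as instrument error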;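 further: Alexa488 bead fluorescence after subtracting the streptavidin-only scavenger bead signal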
# Target sequence (Q99759 whole entry, looked up, the tested form may be a part): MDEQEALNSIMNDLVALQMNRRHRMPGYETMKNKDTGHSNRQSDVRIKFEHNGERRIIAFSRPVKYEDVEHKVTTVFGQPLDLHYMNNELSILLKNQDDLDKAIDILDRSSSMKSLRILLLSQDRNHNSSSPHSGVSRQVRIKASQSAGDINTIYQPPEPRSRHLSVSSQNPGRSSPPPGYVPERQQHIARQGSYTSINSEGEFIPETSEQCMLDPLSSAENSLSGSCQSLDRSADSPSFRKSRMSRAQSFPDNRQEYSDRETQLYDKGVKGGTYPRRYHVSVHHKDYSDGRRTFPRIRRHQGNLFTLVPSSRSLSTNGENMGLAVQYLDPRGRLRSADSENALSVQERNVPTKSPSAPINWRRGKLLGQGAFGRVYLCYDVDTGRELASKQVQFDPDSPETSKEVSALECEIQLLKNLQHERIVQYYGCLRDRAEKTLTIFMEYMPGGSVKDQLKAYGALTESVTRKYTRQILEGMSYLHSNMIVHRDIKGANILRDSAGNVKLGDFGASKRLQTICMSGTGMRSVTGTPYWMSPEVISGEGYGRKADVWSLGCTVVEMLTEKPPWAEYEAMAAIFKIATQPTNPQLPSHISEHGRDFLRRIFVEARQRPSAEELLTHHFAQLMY
# MEKK2 mut-MEK5 – signal of MEK5 binding to mutant human MEKK2 PB1 domain; actives 0.35% (n = 290,000); percent response, % at 10 µM; bead flow cytometry, Alexa488-MEK5 binding to MEKK2 mutant; AID 1530; in the data active means percent response above about 24%, passing the limit was not always enough
# MEKK2 WT-MEK5 – raises or lowers MEK5 binding to wildtype human MEKK2 PB1 domain | Q9Y2U5 | bead flow cytometry, Alexa488-MEK5 binding to MEKK2 WT; actives lie on both sides | binding response (% of control), % at 10 µM | actives 1.1% (n = 290,000) | AID 1531; in the data active means binding response below about 67% or above about 130%; inconclusive means no clear call, values can overlap the other calls; inactive means in between
# Rce1 inhib – yeast Ras-converting enzyme inhibition. actives 0.27% (n = 290,000). yeast membranes, quenched prenylated peptide cleavage fluorescence. calls only. Q03530. AID 2563;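 active means fall in fluorescence gain of 50% or more versus controls, with final raw signal at or below 3038400; inconclusive means same 50% fall but final raw signal above 3038400; inactive means fall in fluorescence gain under 50%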;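 further: plate controls were neutral control wells for no effect and wells lacking membranes for full effect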
# UBC13 inh – human UBC13 polyubiquitination inhibition; inhibition, % at 20 µM; actives 0.47% (n = 330,000); AID 485273; UBC13 polyubiquitin chain formation, TR-FRET; P61088; in the data active means inhibition above about 45%, passing the limit was not always enough; inconclusive means no clear call, values can overlap the other calls
# MEKK2wt confirm – raises or lowers MEK5 binding to wildtype human MEKK2, retest; shares compounds with MEKK3 PB1 HTS; bead flow cytometry, Alexa488-MEK5 binding to MEKK2 WT; actives lie on both sides; binding response (% of control), % at 10 µM; actives 2.4% (n = 5,900); in the data active means binding response below about 16% or above about 210%; inactive means in between
# MEKK2mut-MEK5 – signal of MEK5 binding to mutant human MEKK2, retest; shares compounds with MEKK3 PB1 HTS; AID 1893; bead flow cytometry, Alexa488-MEK5 binding to MEKK2 mutant; percent response, % at 10 µM; actives 2% (n = 5,900); in the data active means percent response mostly above about 71%, no sharp cut-off; inactive means mostly below about 38%;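 further: higher means compound restores mutant binding toward wildtype level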
# MEKK3 confirm – confirmation of inhibitors of MEK5 binding to human MEKK3 | binding response (% of control), % at 10 µM | AID 1894 | actives 1.8% (n = 5,900) | shares compounds with MEKK3 PB1 HTS | bead flow cytometry, Alexa488-MEK5 binding to MEKK3; active compounds read low;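 active means binding response below 72% of control, or above a set upper limit, though filed actives all read lower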;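 further: 100% = DMSO only wells and 0% = binding blocked by excess unlabeled MEK5; lower values mean stronger disruption of MEK5 binding to MEKK3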
# The depositor's hits bear a star; i = inactive; ? = inconclusive; nt = no result given; [ ] = remark or other dose. Shown are actives, neighbours in structure and some others; about 2.5% of the full set was active somewhere.
SMILES,MEKK3 PB1 HTS,MEKK2 mut-MEK5,MEKK2 WT-MEK5,Rce1 inhib,UBC13 inh,MEKK2wt confirm,MEKK2mut-MEK5,MEKK3 confirm
COc1cc(/C=N/S(=O)(=O)CCc2ccccc2)cc(OC)c1O,128*,0,103,i,9,103,-1,100
CCN(CC)c1ccc2cc(C(=O)Nc3ccccn3)c(=O)oc2c1,93,-4,58*[inhibitor],i,-4,66,-17,92
CC(C)(C)NC(=O)c1ccc2c(c1)C1C3CCC(C3)C1C(c1ccccc1)N2 (configuration not stated),198*,1,109,i,2,119,12,105
CC(NCc1ccc(OCc2ccc(Cl)cc2)cc1)C(O)c1ccccc1 (configuration not stated),94,4,144*,i,33,160,33,96
S=C(NCCN(C1CCCCC1)C1CCCC1)Nc1cccc(Cl)c1,97,12,134*,i,24,145,24,107
CCCCn1c(N)c(N(CCOC)C(=O)c2cc(Cl)nc3ccccc23)c(=O)[nH]c1=O,nt,nt,nt,nt,2,nt,nt,nt
C=C1c2cc3c(cc2NC(=S)N1Cc1ccccc1)OCO3,78,-27,78,i,4,nt,nt,nt
O=c1c(/C=C(\O)c2ccc(F)cc2)nc2ccccc2n1-c1ccccc1,83,1,45*[inhibitor],i,-24,66,-21,94
COc1ccccc1Nc1nc(NCc2ccco2)c2ccccc2n1,117,42,177*,i,37,149,23,106
S=C(Nc1ccc(Cl)cc1)NC1CC2CCC(C1)N2Cc1ccccc1 (configuration not stated),110,41,156*,i,14,142,28,110
CC(C)Oc1c(N2CCOCC2)c(=O)c1=O,103,4,107,i,-6,nt,nt,nt
CCOC(=O)CC(C)(C)/C(C)=N/Nc1ccc([N+](=O)[O-])cc1[N+](=O)[O-],97,0,95,nt,-20,nt,nt,nt
Cc1ccc(NC(=O)c2ccc(-n3cccn3)c([N+](=O)[O-])c2)cc1,99,-3,96,i,6,nt,nt,nt
Cn1c(=O)cc(N2CCOCC2)[nH]c1=O,75,-20,70*[inhibitor],i,-1,106,7,105
CCN(CC)CCNC(=O)c1ccc(NC(=O)c2ccc(COc3ccccc3)cc2)cc1,101,26*,162*,i,23,168,31,106
Cc1cc(C(=O)COC(=O)Cc2n[nH]c(=O)c3ccccc23)c(C)n1-c1ccc2c(c1)OCCO2,135*,0,102,i,6,101,-5,96
O=S(=O)(c1ccc(F)cc1)N1CCN(c2ncccn2)CC1,134*,28,118,i,-2,108,10,109
O=C(Nc1nccs1)c1cccc(NC(=O)C(F)(F)F)c1,101,-5,101,nt,15,nt,nt,nt
COc1cc(OC)c(OC)cc1/C=N/Nc1nc2ccccc2[nH]1,105,12,120,i,2,nt,nt,nt
Cc1cccc(N2CCN(C(=O)c3cc(COc4ccc(F)c(F)c4)on3)CC2)n1,97,2,102,i,5,nt,nt,nt
COc1ccccc1Oc1ccc(N2CC(C(=O)OCC(=O)c3ccccc3)CC2=O)cc1 (configuration not stated),6.0*[inhibitor],-13,9.0*[inhibitor],i,-7,101,-1,101
O=S(=O)(NC1=NCCC1)c1ccc(F)cc1F,102,-2,99,i,3,nt,nt,nt
COc1ccc(C(=O)Nc2ccccc2C(=O)Nc2ccccc2C(=O)O)cc1,102,3,96,i,8,nt,nt,nt
CC(OC(=O)C(C)N1C(=O)C2C3C=CC(C4CC34)C2C1=O)C(=O)c1ccccc1 (configuration not stated),145*,1,111,i,-15,101,3,99
Cc1ccc(C(=O)Nc2ncccc2O)o1,nt,nt,nt,i,-6,nt,nt,nt
SMILES,MEKK3 PB1 HTS,MEKK2 mut-MEK5,MEKK2 WT-MEK5,Rce1 inhib,UBC13 inh,MEKK2wt confirm,MEKK2mut-MEK5,MEKK3 confirm
CCn1c(SCC(=O)NC2CCCC2)nnc1C(C)C,98,4,98,i,2,nt,nt,nt
COc1ccc(CSc2n[nH]c(C)n2)cc1[N+](=O)[O-],130*,4,106,i,-8,-3.0*[inhibitor],-5,94
CSC1=NC2(C[C@H]2c2ccccc2)C(=O)N1C (some centres not stated),nt,nt,nt,i,5,nt,nt,nt
CN1CCN(NC(=O)C23CC4CC(CC(C4)C2)C3)CC1,108,3,108,i,6,nt,nt,nt
O=C(NCCSCc1ccc(Cl)cc1)c1cccs1,93,-18,91,nt,1,nt,nt,nt
O=C(O)C1Nc2ccc(C(F)(F)F)cc2C2OCCC12 (configuration not stated),78*[inhibitor],-4,94,i,-1,98,0,102
CCN(CC)S(=O)(=O)c1cccc(-c2nnc(SCC(=O)N3CCC(C(=O)O)CC3)n2N)c1,nt,nt,nt,i,-7,nt,nt,nt
Cc1ccc(S(=O)(=O)n2ccc3c(OCCOCCSCC(NC(=O)OC(C)(C)C)C(=O)O)cccc32)cc1 (configuration not stated),104,1,100,i,-19,nt,nt,nt
CCC(C)c1ccccc1NC(=O)COC(=O)c1ccc(N2CCCC2)c([N+](=O)[O-])c1 (configuration not stated),132*,0,100,i,-4,104,1,106
CC12CCC(=O)N1C(C(=O)N1CCN(S(=O)(=O)c3ccc(F)c(F)c3)CC1)CS2 (configuration not stated),nt,nt,nt,i,4,nt,nt,nt
COc1ccc(Cl)cc1NC(=O)NC(C)C,47*[inhibitor],-13,54,i,6,100,-4,102
COc1cccc(NC(=S)NN2C(C)CCCC2C)c1 (configuration not stated),132*,1,107,i,4,109,-1,104
COc1ccc(-c2nc(SC(CC(=O)NCc3ccccc3)c3ccc(OC)c(OC)c3)n[nH]2)cc1 (configuration not stated),128*,0,101,nt,-36,94,-9,94
Cc1nc2ccccc2n1S(=O)(=O)c1cc(C(=O)O)ccc1Cl,106,8,110,i,-8,nt,nt,nt
O=C(CN1CCCC1)NC12CC3CC(CC(C3)C1)C2,98,-2,94,i,-11,nt,nt,nt
Cc1nc([N+](=O)[O-])c(Br)n1CC(=O)c1ccc(Br)cc1,133*,6,126,i,-7,93,-12,95
